Most compounds without a hit are left out; they make up all but 21% or so of the library.
CHX counter = affects cycloheximide protein synthesis inhibition readout, counter-screen. 12% of 300,000 active. max response, %. cell reporter, cycloheximide protein synthesis inhibition counterscreen; in the data active means max response mostly above about 13%, no sharp cut-off; inactive means mostly below about 14%; further: read at 38.3 µM for the half of the compounds with a filed dose
Pf growth 48h = P. falciparum growth inhibition at 48 hours (one generation); P. falciparum luciferase growth in erythrocytes, 48 h; Potency, µM (highest dose often 28.7 µM), hits mostly inhibitors; 5.9% of 310,000 active
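Luciferase-expressing parasites in RBCs, 2% Hct / 0.1% parasitemia final; RPMI 1640 + 0.5% Albumax; 37 C, 5% CO2, one generation; luminescence read-out, lower signal = inhibition.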
NS1 function inh = blocks influenza NS1 protein function | Potency, µM (top dose mostly 46.1 µM) | 0.4% of 270,000 active | AID 2326; calls by dose curve; further: actives are rising curves; nearly all actives have a fitted effect of over 50% in size
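A cell-based growth assay was used: compounds that relieve NS1-induced slow growth of budding yeast raise OD600. Assay medium was yeast nitrogen base with ammonium sulphate and -URA supplement, pH 6.0, with 2% galactose.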
Shiga inhibitor = inhibitors of Shiga toxin in Vero cells. 9.2% of 290,000 active. inhibition, % at 38.7 µM. Vero cells, Shiga toxin protein synthesis inhibition reporter; in the data active means inhibition mostly above about 28%, no sharp cut-off; inactive means mostly below about 43%
Pf growth 96h = inhibits malaria parasite growth, 96 h; 6.9% of 320,000 active; P. falciparum luciferase reporter growth, 96 h; AID 504834; Potency, µM (series often up to 28.7 µM), most hits filed as inhibitors
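Erythrocytes infected with luciferase-expressing P. falciparum were dispensed at 2% hematocrit and 0.05% parasitemia (final), then incubated with compounds 96 hours at 37 C in 5% CO2. Luminescence after detection reagent addition reported growth.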
SARS PLpro yeast = inhibitors of SARS-CoV papain-like protease in yeast | S. cerevisiae expressing SARS-CoV PLpro, growth rescue | Potency, µM (series often up to 32.9 µM), hits mostly activators | 0.19% of 330,000 active | AID 485353; calls by dose curve; further: nearly all actives have a fitted effect of over 55% in size
Hits are given with their value. Unless noted, the call rests on the fitted dose curve; in most records, active means well fitted inhibition curve with a large enough effect; inconclusive means small, poorly fitted or top-dose-only effect, or another doubt; inactive means no such curve, though single readings can be large or run the other way.

COc1ccc(/C=N/NC(=O)c2ccoc2C)cc1COc1ccc(Cl)cc1 was read as CHX counter 33.3, Pf growth 48h inconclusive, NS1 function inh inactive, Shiga inhibitor 91.4 and Pf growth 96h inconclusive.
Screening N#CCSc1nnc(Cc2ccc3c(c2)OCO3)o1 returned CHX counter inactive, Pf growth 48h inconclusive, NS1 function inh inactive, Shiga inhibitor inactive, Pf growth 96h inactive and SARS PLpro yeast inactive.
CCC(=O)Nc1nonc1-c1nc2ccccc2n1Cc1cccc2ccccc12 was read as CHX counter inactive, Pf growth 48h inconclusive, NS1 function inh inactive, Shiga inhibitor inactive, Pf growth 96h 5.2µM and SARS PLpro yeast inactive.
`O=[N+]([O-])c1ccc(-c2cnc[nH]2)cc1` gave CHX counter 26.2, Pf growth 48h inactive, NS1 function inh inactive, Shiga inhibitor 52.7, Pf growth 96h inactive and SARS PLpro yeast inactive.
`Cc1ccc(Nc2nc(OC(C(F)(F)F)C(F)(F)F)nc(N3CCOCC3)n2)cc1` gave CHX counter inactive, Pf growth 48h inconclusive, NS1 function inh inactive, Shiga inhibitor inactive, Pf growth 96h inconclusive and SARS PLpro yeast inactive.
O=C(Nc1cccc(O)c1)c1cc(-c2cccs2)on1 was read as CHX counter 30.5, Pf growth 48h inactive, NS1 function inh inactive, Shiga inhibitor 77.4, Pf growth 96h inactive and SARS PLpro yeast inactive.
COc1ccc(-c2ccccc2)cc1NCc1ccc(OC)c(OC)c1 was read as CHX counter inactive, Pf growth 48h inactive, NS1 function inh inconclusive, Shiga inhibitor inactive, Pf growth 96h inactive and SARS PLpro yeast inactive.
For Nc1c(C(=O)Nc2ccccc2)c2nc3ccccc3nc2n1-c1ccc(O)cc1 the results were CHX counter inactive, Pf growth 48h 13µM, NS1 function inh inactive, Shiga inhibitor inactive, Pf growth 96h inactive and SARS PLpro yeast inactive.
O=C(CSc1nnc(SCc2ccc(Cl)cc2)s1)c1ccc2c(c1)OCO2 was read as CHX counter inactive, Pf growth 48h inactive, NS1 function inh inactive, Shiga inhibitor inactive, Pf growth 96h inconclusive and SARS PLpro yeast inconclusive.
`CN(C)/C=N/c1ncc(C(=O)c2ccccc2)s1` gave CHX counter 52, Pf growth 48h inactive, NS1 function inh inactive, Shiga inhibitor 66, Pf growth 96h inactive and SARS PLpro yeast inactive.
C[C@@H](C(=O)NNC(=O)c1ccc(Cl)cc1)N1C(=O)C2CC=CCC2C1=O (stereo not given in full) was read as SARS PLpro yeast inactive.
`Cc1ccc(-c2cc3nc(C)cc(C)n3n2)cc1` gave CHX counter 38, Pf growth 48h inactive, NS1 function inh inactive, Shiga inhibitor 78, Pf growth 96h inactive and SARS PLpro yeast inactive.
COc1ccc(CNC(=O)C(OC(=O)c2ccco2)c2ccccc2)cc1 (stereo not given) was read as CHX counter inactive, Pf growth 48h inactive, NS1 function inh inactive, Shiga inhibitor inactive, Pf growth 96h inactive and SARS PLpro yeast inactive.
CCN1CCN(Cc2ccc(NC(=O)c3cc(NC(=O)N4CCNC4=O)cc(OC)c3)cc2C(F)(F)F)CC1 was read as CHX counter inactive, Pf growth 48h 5.22µM, NS1 function inh inactive, Shiga inhibitor inactive, Pf growth 96h 4.15µM and SARS PLpro yeast inactive.
COc1cccc(-c2cc(C(=O)NC3CCCC3)no2)c1 was read as CHX counter 46.5, Pf growth 48h inactive, NS1 function inh inactive, Shiga inhibitor 145.1 and SARS PLpro yeast inactive.
CCN1CCN(Cc2ccc(NC(=O)c3cc(NC(=O)c4cc(-c5ccc(OC)cc5)n[nH]4)cc(OC)c3)cc2C(F)(F)F)CC1 was read as CHX counter inactive, Pf growth 48h 0.117µM, NS1 function inh inactive, Shiga inhibitor inactive, Pf growth 96h 0.0928µM and SARS PLpro yeast inactive.
COc1ccc(-c2cc(C(=O)N(C)CC(=O)Nc3cccc(F)c3)c3ccccc3n2)cc1 was read as Pf growth 48h inconclusive, Pf growth 96h inconclusive and SARS PLpro yeast inactive.
Screening Cc1cccc(NC(=O)CN(C)S(=O)(=O)c2cccs2)c1 returned CHX counter 15, Pf growth 48h inactive, NS1 function inh inactive, Shiga inhibitor 101 and SARS PLpro yeast inactive.
Screening Cc1ccc[n+](CC(=O)Nc2c(Cl)cc(Cl)cc2Cl)c1 returned CHX counter 25.3, Pf growth 48h inactive, NS1 function inh inactive, Shiga inhibitor 75.9, Pf growth 96h inactive and SARS PLpro yeast inactive.
Cc1cc(C)n2nnnc2n1 was read as CHX counter inactive, Pf growth 48h inactive, NS1 function inh inactive, Shiga inhibitor inactive, Pf growth 96h inactive and SARS PLpro yeast inactive.
`COc1ccc2[nH]c3c(=O)n4c(nc3c2c1)SCCC4` gave CHX counter 25, Pf growth 48h inactive, Shiga inhibitor inactive, Pf growth 96h inactive and SARS PLpro yeast inactive.
Screening N#Cc1c(NC(=O)CSc2nc(-c3ccccc3)cc(C(F)(F)F)n2)sc2c1CCC2 returned CHX counter inactive, Pf growth 48h inactive, NS1 function inh inactive, Shiga inhibitor inactive, Pf growth 96h inactive and SARS PLpro yeast inactive.
For CC(=O)c1cnc2c(-c3ccccc3)cnn2c1C the results were CHX counter 18.5, Pf growth 48h inactive, NS1 function inh inactive, Shiga inhibitor inactive, Pf growth 96h inactive and SARS PLpro yeast inactive.
For Cc1ncoc1C(=O)Nc1cccc(Cl)c1C the results were CHX counter 16, Pf growth 48h inactive, NS1 function inh inactive, Shiga inhibitor inactive, Pf growth 96h inactive and SARS PLpro yeast inactive.
`COc1cc(C)c(C(C)C)cc1S(=O)(=O)NCCCn1ccnc1` gave CHX counter inactive, Pf growth 48h inconclusive, NS1 function inh inactive, Shiga inhibitor inactive, Pf growth 96h inactive and SARS PLpro yeast inactive.
For O=C(O)c1ccc(N=Nc2c(O)[nH]c3cc(Cl)ccc23)cc1 the results were CHX counter 35.6, Pf growth 48h inconclusive, NS1 function inh inactive, Shiga inhibitor 66.8, Pf growth 96h 4.65µM and SARS PLpro yeast inactive.
For COc1ccc(/C(O)=C2/C(=O)C(=O)N(c3ncccn3)C2c2ccc(F)cc2)cc1 (stereo not given) the results were CHX counter inactive, Pf growth 48h inactive, NS1 function inh inactive, Shiga inhibitor inactive, Pf growth 96h inactive and SARS PLpro yeast inactive.
CC(C)c1cc(C(=O)OCC(=O)N2CCN(C(=O)c3ccco3)CC2)c(O)c(C(C)C)c1 was read as CHX counter inactive, Pf growth 48h inactive, NS1 function inh inactive, Shiga inhibitor inactive, Pf growth 96h inactive and SARS PLpro yeast inactive.
For Cc1ccc(NC(=O)c2ocnc2C)cc1Cl the results were CHX counter 52, Pf growth 48h inactive, NS1 function inh inactive, Shiga inhibitor 70, Pf growth 96h inconclusive and SARS PLpro yeast inactive.
For Cc1ccccc1C(=O)c1cccn1CC(=O)NCc1cccc(Cl)c1 the results were CHX counter 50, Pf growth 48h inactive, NS1 function inh inactive, Shiga inhibitor 42, Pf growth 96h inactive and SARS PLpro yeast inactive.
Screening CCOC(=O)C1CCN(C(=O)CNC(=O)c2nn(-c3ccc(OC)c(OC)c3)c(=O)c3ccccc23)CC1 returned CHX counter 20.6, Pf growth 48h inconclusive, NS1 function inh inactive, Shiga inhibitor inactive, Pf growth 96h inactive and SARS PLpro yeast inactive.
For Cc1ccc(SCc2cn3ccccc3n2)cc1 the results were CHX counter 32, Pf growth 48h inactive, NS1 function inh inactive, Shiga inhibitor 66, Pf growth 96h inactive and SARS PLpro yeast inactive.

Compound activity as filed in PubChem.
